PubChem BioAssay (EPA / NIEHS)
Activity calls are given as the source filed them. Rule for the calls: active = hit-call score of the fitted dose curve at least 0.9, where 1 is the maximum; inactive = score below 0.9.

Test system: not listed separately
Test: ATG_M_32_CIS: Attagene CIS-FACTORIAL HepG2 Assay for M32 Transcription Factor (Internal Marker) (AID 2282949);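 note: background control marker of the multiplexed CIS panel rather than a real target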
Conditions: HepG2 Attagene cis-factorial M32 reporter, mRNA; actives raise or lower the signal
How it was run: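 HepG2 transfectants (cis-regulated reporter transcription units) dosed 24 h. Reporter mRNA by RT-PCR plus CE, analysed as gain or loss relative to DMSO.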

SMILES | outcome | AC50
Nc1ccc(N=Nc2ccccc2)cc1 | inactive | 
N#CC(Br)(Br)C(N)=O | inactive | 
OCCOCCO | inactive | 
CC(C)(OOC(C)(C)c1ccccc1)c1ccccc1 | inactive | 
CCC(C)c1ccc(O)cc1 (stereo not given) | inactive | 
Cc1cc(N=Nc2ccccc2C)ccc1N | inactive | 
CCC12COCN1COC2 | inactive | 
CCCCCCCCn1sccc1=O | inactive | 
CCCCOC(=O)c1ccccc1C(=O)OCc1ccccc1 | inactive | 
COC(=O)Nc1nc2ccccc2[nH]1 | inactive | 
CC(C)(C)OOC(C)(C)CCC(C)(C)OOC(C)(C)C | inactive | 
O=C1CCCO1 | inactive | 
CCC[CH2][Sn]([Cl])([CH2]CCC)[CH2]CCC | inactive | 
[O-][Cl+]O | inactive | 
ClCCOCCCl | inactive | 
CC(C)(C)OOC(=O)c1ccccc1 | inactive | 
c1ccc(NNc2ccccc2)cc1 | inactive | 
Cc1ccc(N=C=O)cc1N=C=O | inactive | 
c1ccc2c(c1)-c1cccc3cccc-2c13 |  | 9.28 nM (active)
Cc1cccc(N)c1N | inactive | 
Clc1ccc(C(c2ccc(Cl)cc2)C(Cl)(Cl)Cl)cc1 | inactive | 
CN(C)c1ccc(C(=O)c2ccc(N(C)C)cc2)cc1 | inactive | 
COC(=O)c1ccccc1N | inactive | 
O=C(N[C@H](c1ccccc1)[C@@H]1CN2CCC1CC2)c1c(Cl)ccc(C(F)(F)F)c1Cl | inactive | 
CN(C)c1ccccc1 | inactive | 
O=[N+]([O-])c1ccc(Oc2ccc(Cl)cc2Cl)cc1 | inactive | 
CCCCCCCCOC(=O)c1ccc(C(=O)OCCCCCCCC)c(C(=O)OCCCCCCCC)c1 | inactive | 
COP(=S)(OC)SCN1C(=O)c2ccccc2C1=O | inactive | 

Test system: not listed separately
Test: ATG_M_06_CIS: Attagene CIS-FACTORIAL HepG2 Assay for M06 Transcription Factor (Internal Marker) (AID 2282950)
Conditions: HepG2 Attagene CIS-FACTORIAL M06 internal marker reporter; actives raise or lower the signal
How it was run: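 Measured 24 h post-dosing in transiently transfected HepG2 cells, this internal-marker endpoint reports reporter mRNA via RT-PCR with fluorescent primer extension and capillary electrophoresis. DMSO served as negative control and baseline for bidirectional fitting.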

SMILES | outcome
Nc1ccc(N=Nc2ccccc2)cc1 | inactive
N#CC(Br)(Br)C(N)=O | inactive
OCCOCCO | inactive
CC(C)(OOC(C)(C)c1ccccc1)c1ccccc1 | inactive
CCC(C)c1ccc(O)cc1 (stereo not given) | inactive
Cc1cc(N=Nc2ccccc2C)ccc1N | inactive
CCC12COCN1COC2 | inactive
CCCCCCCCn1sccc1=O | inactive
CCCCOC(=O)c1ccccc1C(=O)OCc1ccccc1 | inactive
COC(=O)Nc1nc2ccccc2[nH]1 | inactive
CC(C)(C)OOC(C)(C)CCC(C)(C)OOC(C)(C)C | inactive
O=C1CCCO1 | inactive
CCC[CH2][Sn]([Cl])([CH2]CCC)[CH2]CCC | inactive
[O-][Cl+]O | inactive
ClCCOCCCl | inactive
CC(C)(C)OOC(=O)c1ccccc1 | inactive
c1ccc(NNc2ccccc2)cc1 | inactive
Cc1ccc(N=C=O)cc1N=C=O | inactive
c1ccc2c(c1)-c1cccc3cccc-2c13 | inactive
Cc1cccc(N)c1N | inactive
Clc1ccc(C(c2ccc(Cl)cc2)C(Cl)(Cl)Cl)cc1 | inactive
CN(C)c1ccc(C(=O)c2ccc(N(C)C)cc2)cc1 | inactive
COC(=O)c1ccccc1N | inactive
O=C(N[C@H](c1ccccc1)[C@@H]1CN2CCC1CC2)c1c(Cl)ccc(C(F)(F)F)c1Cl | inactive
CN(C)c1ccccc1 | inactive
O=[N+]([O-])c1ccc(Oc2ccc(Cl)cc2Cl)cc1 | inactive
CCCCCCCCOC(=O)c1ccc(C(=O)OCCCCCCCC)c(C(=O)OCCCCCCCC)c1 | inactive
COP(=S)(OC)SCN1C(=O)c2ccccc2C1=O | inactive

Target: Hypoxia-inducible factor 1-alpha (Homo sapiens) (UniProt Q16665)
Sequence (Q16665 whole entry, looked up): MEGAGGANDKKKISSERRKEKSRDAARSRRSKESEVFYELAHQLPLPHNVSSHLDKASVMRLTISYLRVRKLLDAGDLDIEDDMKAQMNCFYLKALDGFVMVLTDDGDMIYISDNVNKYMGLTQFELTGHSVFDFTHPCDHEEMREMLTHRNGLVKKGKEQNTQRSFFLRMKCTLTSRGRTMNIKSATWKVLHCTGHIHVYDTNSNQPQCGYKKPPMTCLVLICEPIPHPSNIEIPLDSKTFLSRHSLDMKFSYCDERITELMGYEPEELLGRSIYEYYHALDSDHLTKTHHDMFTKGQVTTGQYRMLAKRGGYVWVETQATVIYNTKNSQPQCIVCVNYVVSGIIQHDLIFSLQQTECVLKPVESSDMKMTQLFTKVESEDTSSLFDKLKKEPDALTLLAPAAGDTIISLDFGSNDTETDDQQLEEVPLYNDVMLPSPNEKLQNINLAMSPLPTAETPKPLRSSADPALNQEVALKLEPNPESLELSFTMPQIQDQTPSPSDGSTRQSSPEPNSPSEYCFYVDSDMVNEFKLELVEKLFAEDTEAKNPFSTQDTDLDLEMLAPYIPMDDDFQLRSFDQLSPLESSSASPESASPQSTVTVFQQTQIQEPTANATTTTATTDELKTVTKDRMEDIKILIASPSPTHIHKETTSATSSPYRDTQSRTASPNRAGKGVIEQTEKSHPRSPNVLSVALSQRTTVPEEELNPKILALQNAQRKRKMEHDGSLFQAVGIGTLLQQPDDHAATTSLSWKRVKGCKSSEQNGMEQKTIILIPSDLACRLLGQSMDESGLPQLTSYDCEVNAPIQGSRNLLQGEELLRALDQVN
Test: ATG_HIF1a_CIS: Attagene CIS-FACTORIAL HepG2 Assay for human Hypoxia Inducible Factor 1 (HIF1A) (AID 2282951)
Conditions: HepG2 Attagene cis-factorial HIF1a reporter transcription; actives raise or lower the signal
How it was run: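 After 24 h chemical exposure of reporter-transfected HepG2 cells, reporter cDNA was PCR-amplified, labelled by 6-FAM primer extension (2 min 95 C, 20 s 68 C, 10 min 72 C), HpaI-cut (2 h, 37 C) and analysed by CE.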

SMILES | AC50 | outcome
Nc1ccc(N=Nc2ccccc2)cc1 | 58.1 µM (active) | 
CCC(C)c1ccc(O)cc1 (stereo not given) |  | inactive
COC(=O)Nc1nc2ccccc2[nH]1 |  | inactive
CC(C)(C)OOC(C)(C)CCC(C)(C)OOC(C)(C)C |  | inactive
[O-][Cl+]O |  | inactive
CC(C)(C)OOC(=O)c1ccccc1 |  | inactive
c1ccc(NNc2ccccc2)cc1 |  | inactive
Cc1cccc(N)c1N | 2.66 µM (active) | 
Clc1ccc(C(c2ccc(Cl)cc2)C(Cl)(Cl)Cl)cc1 |  | inactive
COC(=O)c1ccccc1N |  | inactive
O=[N+]([O-])c1ccc(Oc2ccc(Cl)cc2Cl)cc1 |  | inactive

Target: Hepatocyte nuclear factor 6 (Homo sapiens) (UniProt Q9UBC0)
Sequence (Q9UBC0 whole entry, looked up): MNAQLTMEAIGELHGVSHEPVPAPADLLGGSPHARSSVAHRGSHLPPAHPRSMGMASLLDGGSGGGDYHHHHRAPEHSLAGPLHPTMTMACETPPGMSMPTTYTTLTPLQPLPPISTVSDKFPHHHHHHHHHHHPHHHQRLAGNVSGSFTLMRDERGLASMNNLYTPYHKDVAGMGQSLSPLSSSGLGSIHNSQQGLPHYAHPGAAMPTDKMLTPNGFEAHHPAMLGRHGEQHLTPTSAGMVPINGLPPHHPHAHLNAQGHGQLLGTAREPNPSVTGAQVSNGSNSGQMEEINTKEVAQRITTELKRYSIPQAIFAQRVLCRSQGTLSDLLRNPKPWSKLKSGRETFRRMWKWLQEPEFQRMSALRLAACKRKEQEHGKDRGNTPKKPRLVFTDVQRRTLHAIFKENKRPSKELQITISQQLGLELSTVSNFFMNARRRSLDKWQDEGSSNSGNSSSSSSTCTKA
Test: ATG_HNF6_CIS: Attagene CIS-FACTORIAL HepG2 Assay for human Hepatocyte Nuclear Factor 6 (HNF6) (AID 2282952)
Conditions: HepG2 Attagene cis-factorial HNF6 reporter transcription; actives raise or lower the signal
How it was run: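 Twenty-four-hour chemical treatment of reporter-transfected HepG2 cells precedes RNA isolation, DNase-treated reverse transcription and PCR of reporter sequences. Labelled fragments are sized by capillary electrophoresis and fitted bidirectionally versus DMSO.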

SMILES | outcome | AC50
Nc1ccc(N=Nc2ccccc2)cc1 | inactive | 
N#CC(Br)(Br)C(N)=O | inactive | 
OCCOCCO | inactive | 
CC(C)(OOC(C)(C)c1ccccc1)c1ccccc1 |  | 100 µM (active)
CCC(C)c1ccc(O)cc1 (stereo not given) | inactive | 
Cc1cc(N=Nc2ccccc2C)ccc1N | inactive | 
CCC12COCN1COC2 | inactive | 
CCCCCCCCn1sccc1=O |  | 21 µM (active)
CCCCOC(=O)c1ccccc1C(=O)OCc1ccccc1 | inactive | 
COC(=O)Nc1nc2ccccc2[nH]1 | inactive | 
CC(C)(C)OOC(C)(C)CCC(C)(C)OOC(C)(C)C | inactive | 
O=C1CCCO1 | inactive | 
CCC[CH2][Sn]([Cl])([CH2]CCC)[CH2]CCC | inactive | 
[O-][Cl+]O | inactive | 
ClCCOCCCl | inactive | 
CC(C)(C)OOC(=O)c1ccccc1 | inactive | 
c1ccc(NNc2ccccc2)cc1 | inactive | 
Cc1ccc(N=C=O)cc1N=C=O | inactive | 
c1ccc2c(c1)-c1cccc3cccc-2c13 | inactive | 
Cc1cccc(N)c1N | inactive | 
Clc1ccc(C(c2ccc(Cl)cc2)C(Cl)(Cl)Cl)cc1 | inactive | 
CN(C)c1ccc(C(=O)c2ccc(N(C)C)cc2)cc1 | inactive | 
COC(=O)c1ccccc1N | inactive | 
O=C(N[C@H](c1ccccc1)[C@@H]1CN2CCC1CC2)c1c(Cl)ccc(C(F)(F)F)c1Cl | inactive | 
CN(C)c1ccccc1 | inactive | 
O=[N+]([O-])c1ccc(Oc2ccc(Cl)cc2Cl)cc1 | inactive | 
CCCCCCCCOC(=O)c1ccc(C(=O)OCCCCCCCC)c(C(=O)OCCCCCCCC)c1 | inactive | 
COP(=S)(OC)SCN1C(=O)c2ccccc2C1=O | inactive | 
